The whole screen tested about 52,000 compounds, of which about 1,700 (3.3%) were called active. For the sample, actives were picked, then their nearest neighbours and some compounds at random. Values without a mark were called inactive. No stated cut-off is given here; in the data, active means survival mostly below about 52% (no sharp cut-off); inactive means mostly above about 56%.
Each molecule was assayed on Wild type (assay: growth inhibition of S. aureus wild type versus tarO mutant, primary screen, teichoic acid synthesis inhibitors, RN4220, OD600 (AID 463173)). Details: S. aureus RN4220 wild type/DeltatarO growth, OD600, 18 h, stronger effect = lower value, screened at 18.75 µg/mL (by protocol).
With `Cc1c(C(=O)N2CCCC2)oc2c1-c1nn(CC(=O)NCc3cccc(F)c3)cc1CC2` the survival was 85%. With `CCOc1ccc(C(=O)NCCSc2c(C)[nH]c3ccccc23)cc1OCC` the survival was 86%. `COc1ccc(CNC(=O)c2ccc3c(c2)NC(=O)C(CS(=O)(=O)Cc2ccccc2Cl)N3)cc1` (centres undefined) gave a survival of 49%. `C=CCc1ccccc1OCCSc1nc(-c2ccc(C(C)(C)C)cc2)nc2cc(=O)[nH]n12` was tested, and the survival was 0% (active). Molecule `COc1ccc(S(=O)(=O)N(CCc2ccccc2)CC(=O)NCc2ccc(C)cc2)cc1` has a survival of 67%. With `CCOc1ccc(-n2c(=O)c3c(C)c(C)sc3n(CC(=O)C(C)(C)C)c2=O)cc1` the survival was 125%. In the case of `Cn1nnc2c(NCc3ccc(Cl)cc3)ncnc21`, the survival is reported as 88%. `O=C(Cn1c(-c2cccs2)cc2ccccc21)NCc1ccccc1Br` was tested, and the survival was 120%. `CCOc1ccccc1CNC(=O)Cn1nc(N2CCN(c3ccccc3)CC2)ccc1=O` gave a survival of 82%. With `O=C(CCSCc1ccc(Cl)cc1)NCc1ccc(F)cc1Cl` the survival was 79%. `Cc1cccc(Cn2c(SCc3ccc(C(=O)NCc4cccs4)cc3)nc3ccncc32)c1` was tested, and the survival was 84%. Work on `CC(Oc1ccc(/C=C(/C#N)C(=O)N2CCOCC2)cc1)C(=O)O` (centres undefined) yielded a survival of 104%. For `CCn1c(=O)n(-c2ccc3c(c2)OCO3)c2nc(-c3ccc(C(C)C)cc3)nc(C(N)=O)c21`, the survival was 130%. With `Cc1oc2ccc(O)c(CN(C)Cc3ccccc3)c2c1C(=O)Nc1cccc(C(F)(F)F)c1` the survival was 10% (active). In the case of `Cc1cc(N(C)Cc2ccccc2)n2nc(-c3ccc(C(C)(C)C)cc3)nc2n1`, the survival is reported as 77%. Work on `O=C(NCCN1CCOCC1)N1CCNC1=O` yielded a survival of 110%. For `COc1ccc(NC(=O)c2cc(C(C)=O)n3ccccc23)cc1Cl`, the survival was 87%. `COc1cc(OC)cc(C(=O)Nc2cc(-c3nc4ccccc4s3)ccc2OC)c1` showed a survival of 67%. `CN(C)S(=O)(=O)Nc1ccc(-c2cn3ccsc3n2)cc1` was tested, and the survival was 14% (active). For `COc1ccc(CNC(=O)c2cc3c(=O)n(Cc4cccs4)ccc3nc2C)cc1`, the survival was 10% (active). `COc1ccc(NC(=O)CSc2nc3ccccc3nc2N2CCOCC2)c(OC)c1` showed a survival of 65%. With `Cc1cccc(NC(=O)N2CCC(CN3CCc4ccccc4C3)CC2)c1C` the survival was -4% (active). Molecule `CC1(C)CC(=O)c2cc(C(=O)Nc3ccc(Br)cc3)c(=O)n(-c3ccc(Cl)cc3)c2C1` has a survival of 74%. Molecule `CC1CCN(S(=O)(=O)c2ccc(S(=O)(=O)N3CCCN(Cc4ccccc4)C3)cc2)CC1` has a survival of 107%. In the case of `O=C(Cn1nc(-c2ccc(Cl)cc2)ccc1=O)NCCc1ccccc1`, the survival is reported as 45%. Work on `CCOC(=O)c1c(C)[nH]c(C)c1S(=O)(=O)N(C)CC(=O)Nc1ccc(C)c(N(C)C)c1` yielded a survival of 73%. `CCOc1ccc(NC(=O)Cn2c(=O)n(Cc3ccccc3)c(=O)c3sc4ccccc4c32)cc1` was tested, and the survival was 78%. `CCN(Cc1ccccc1)S(=O)(=O)c1ccc(F)c(C(=O)Nc2cc(C)ccc2OC)c1` was tested, and the survival was 120%. For `COc1ccc(S(=O)(=O)c2c(Nc3ccc(C)cc3)sc(C(=O)c3ccc4c(c3)OCO4)c2N)cc1`, the survival was 143%. Work on `COc1cc(C2c3c(-c4ccccc4O)n[nH]c3C(=O)N2Cc2ccco2)ccc1OCC(C)C` (centres undefined) yielded a survival of 43%. In the case of `Clc1ccc(OCc2nc3ccccc3n2Cc2ccccc2)c(Cl)c1`, the survival is reported as 7% (active). `COc1ccc(NC(=O)COc2ccc(S(=O)(=O)NC3CCCCC3)cc2)cc1OC` gave a survival of 74%. In the case of `CCCn1c(-c2cccc(Br)c2)nc2ccccc21`, the survival is reported as 3% (active). `CCOc1ccc(OCC)c(S(=O)(=O)N2CCC(C)CC2)c1` was tested, and the survival was 102%. For `Cc1ccc(CN2C(=O)CN(C3CCC(C)CC3)C(=O)C2c2ccc(F)cc2)cc1` (centres undefined), the survival was 119%. Work on `Cc1ccc(-n2ncc(C(=O)N3CCN(c4ncccn4)CC3)c2C2CCN(C(=O)OC(C)(C)C)CC2)cc1` yielded a survival of 71%. `CCOc1ccccc1CC1C(=O)Nc2ccc(Br)cc21` (centres undefined) gave a survival of 73%. `CCN(CC)c1ccc(C(=O)N2CCC(c3ccncc3)CC2)cc1` was tested, and the survival was 85%. For `CC(C)c1ccc2oc(-c3ccc(Cl)c(NC(=O)c4cccs4)c3)nc2c1`, the survival was 2% (active). In the case of `CCc1cccc(C)c1NC(=O)c1cc(CN2CCCC2)on1`, the survival is reported as 72%. For `Clc1cccc(CSc2nc(NCCc3ccccc3)c3ccccc3n2)c1`, the survival was 66%. With `Fc1cccc(NCc2cccn2-c2nnc(N3CCOCC3)s2)c1` the survival was 77%. `CC(=O)c1ccc(OC(=O)c2c(-c3ccccc3Cl)noc2C)cc1` showed a survival of 56%. In the case of `Cc1nnc(N2C(=O)c3oc4ccccc4c(=O)c3C2c2ccc(F)cc2)s1` (centres undefined), the survival is reported as 79%. Molecule `Cc1ccccc1Nc1c(-c2ccc(Cl)s2)nc2c(C)cccn12` has a survival of 69%. Work on `COc1ccc2c(c1)CCc1c(C(=O)Nc3c(C)nn(Cc4ccccc4C)c3C)noc1-2` yielded a survival of 26%. In the case of `COc1ccc2c(c1)c1c(c(=O)n(Cc3ccccc3)c(=O)n1Cc1ccccc1Cl)n2C`, the survival is reported as 84%. Molecule `COc1cc(C(=O)N(CCCN(C)C)c2nc3c(OC)cccc3s2)cc(OC)c1OC` has a survival of 124%. With `CCOC(=O)c1cnc2ccc(Cl)cc2c1Nc1ccc(N2CCOCC2)cc1` the survival was 0% (active). Work on `Cc1ccc(-c2c(C(=O)NCCc3ccccc3)oc(=O)c3ccccc23)cc1` yielded a survival of 79%. For `CCCCc1c(C)nc2c(-c3ccc(OC)cc3)c(C)[nH]n2c1=O`, the survival was 12% (active). Work on `CCOc1ccccc1NC(=O)Cn1nc2c3cc(F)ccc3n(Cc3cccc(C)c3)cc-2c1=O` yielded a survival of 81%. For `CCN(C(=O)c1cc2c(s1)-c1ccccc1OC2)c1cccc(C(F)(F)F)c1`, the survival was 14% (active). In the case of `CC1=C(c2ccc(C(C)C)cc2)S(=O)(=O)N=C1N1CCC(C(=O)NCCc2ccco2)CC1`, the survival is reported as 1% (active). `Cc1ccc2nc(COc3ccccc3NC(=O)c3ccc(F)cc3)cc(=O)n2c1` was tested, and the survival was -3% (active). For `Cc1ccc(NC(=O)C(Cc2ccccc2)n2cccc2)c(C)c1` (centres undefined), the survival was 81%. `COc1cc(NC(=O)c2noc3c2CC(C(C)(C)C)CC3)cc(OC)c1OC` (centres undefined) showed a survival of 68%. For `Cn1c(=O)c2c(nc(Oc3ccccc3)n2Cc2c(Cl)cccc2Cl)n(C)c1=O`, the survival was 73%. With `Cc1ccc(OC(C)C(=O)Nc2nonc2-c2ccc(Br)cc2)cc1C` (centres undefined) the survival was 72%. `Cc1c(Cl)cccc1NC(=O)C1CCN(c2ncnc3c2nc2n3CCCCC2)CC1` showed a survival of 129%. `Fc1ccc(CSc2nncn3c2cc2occc23)c(Cl)c1` showed a survival of 88%. Molecule `CCN(CC)c1ccc(NC(=O)c2cnc3c(-c4ccccc4)c(C)nn3c2C)c(C)c1` has a survival of 85%. `COC(=O)c1c(NC(=O)CCCOc2ccc(C(C)(C)C)cc2)sc2c1C(C(=O)OC)CC2` (centres undefined) was tested, and the survival was -2% (active). Molecule `Cc1[nH]c2ccccc2c1SCCNC(=O)c1ccc(F)cc1` has a survival of 64%.

— PubChem BioAssay AID463173 (ICCB-Longwood Screening Facility, Harvard Medical School, 2010)
